Bioassay records (PubChem BioAssay)
The list is not random: actives were taken first. Their share in the collection is about 1.5%.
N-glyco inh: N-linked glycosylation inhibition; reporter increase, % at 12.5 µM; D54 ERlucT glycosylation luciferase reporter, 24 h; percent of 100 nM tunicamycin response; AID 588692; hit rate 0.23% among 360,000;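 active = mean luciferase reporter signal, scaled so untreated is 0 and the glycosylation-blocking control 100, at or above a set limit in every replicate; inconclusive = mean reaches the limit but not every replicate does; inactive = mean below the limit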;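 note: luciferase carries N-glycosylation sites so blocking glycosylation raises the light; 0% = median of neutral control wells and 100% = median of 100 nM tunicamycin wells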
F508del corr: correctors of CFTR F508del function in bronchial epithelial cells; CFBE cells, YFP halide quenching; stimulated with forskolin plus potentiator P3; % fluorescence drop versus neutral controls; activity (quench increase), % at 7.58 µM; hit rate 0.36% among 350,000;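 active = mean added fluorescence quench of at least 8% versus neutral control, with both replicates also reaching 8%; inconclusive = only one of the mean or replicate conditions met; inactive = mean below 8% and not both replicates reaching 8%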;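 note: cells transiently co-express mutant CFTR-F508del with the halide-sensitive YFP; corrector assay measuring rescue of mutant channel to the surface after 24 h compound exposure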
PvdQ inh: P. aeruginosa PvdQ acylase inhibition; purified PvdQ acylase, fluorescence plate reader; inhibition, % at 10 µM; hit rate 0.063% among 340,000; AID 488965; in the data active = inhibition above about 30%, passing the limit was not always enough; inconclusive = no clear call, values can overlap the other calls;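 note: 0% = vehicle neutral wells and 100% = reference inhibitor wells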
dFosB activator: enhances mouse delta FosB homodimer DNA binding | purified delta FosB, TAMRA-CDK5 oligo fluorescence polarization; percent of positive-control signal above neutral wells | AID 493131 | hit rate 0.99% among 340,000 | activation, % at 25 µM;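 active = mean activation above about 17%, with every replicate also reaching it, limit read from the data, passing the limit was not always enough; inconclusive = only one of the two conditions met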
RAD52 inh: blocks human RAD52 DNA annealing. P43351. hit rate 0.46% among 360,000. AID 651710. recombinant RAD52 DNA annealing, FRET fluorescence. inhibition, % at 18.7 µM;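 active = every replicate showing at least 50% inhibition; inconclusive = mean inhibition at least 50% but not in every replicate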
RAD54 inh: blocks human RAD54 Holliday junction branch migration | hit rate 0.14% among 360,000 | Q92698 | inhibition, % at 10.4 µM | FAM/BHQ fluorescence;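 active = mean normalized replicate activity at least 40 and at least half of replicates scoring 40 or more; inconclusive = only one of the two criteria met; inactive = mean below 40 and under half of replicates reaching 40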;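 note: 0% = median of neutral control wells and 100% = median of positive control wells; inhibitors cause a drop in the FAM fluorescence signal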
Target sequence (Q92698 whole entry, looked up): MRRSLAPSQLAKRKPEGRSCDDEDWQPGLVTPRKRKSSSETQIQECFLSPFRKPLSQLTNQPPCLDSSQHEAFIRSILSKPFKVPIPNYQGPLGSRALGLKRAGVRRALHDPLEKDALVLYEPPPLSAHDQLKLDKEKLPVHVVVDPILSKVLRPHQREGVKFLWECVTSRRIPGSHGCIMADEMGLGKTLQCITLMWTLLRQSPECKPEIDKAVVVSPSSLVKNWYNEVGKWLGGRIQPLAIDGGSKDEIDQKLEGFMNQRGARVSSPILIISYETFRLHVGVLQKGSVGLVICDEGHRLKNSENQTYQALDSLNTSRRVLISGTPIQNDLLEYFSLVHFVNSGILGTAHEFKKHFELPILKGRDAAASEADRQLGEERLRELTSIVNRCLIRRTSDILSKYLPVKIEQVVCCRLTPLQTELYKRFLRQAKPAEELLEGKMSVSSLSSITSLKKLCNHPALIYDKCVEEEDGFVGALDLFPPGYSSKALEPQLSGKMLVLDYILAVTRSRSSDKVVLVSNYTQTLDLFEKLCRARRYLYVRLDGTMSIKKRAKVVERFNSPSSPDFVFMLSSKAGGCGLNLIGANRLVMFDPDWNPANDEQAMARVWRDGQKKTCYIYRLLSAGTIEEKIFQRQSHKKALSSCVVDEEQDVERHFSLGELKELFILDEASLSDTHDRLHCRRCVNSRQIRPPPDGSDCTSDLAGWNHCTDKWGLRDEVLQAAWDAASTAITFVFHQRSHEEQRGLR
DNA binder FP: binds DNA, flagging false RAD52 inhibitor hits; shares compounds with RAD52 inh; AC50, µM; Salmon sperm DNA/acridine orange FP displacement, DNA binding; AID 652128; hit rate 8% among 1,000;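 active = fitted half-maximal concentration for signal loss at or below twice the highest dose tested, in every separate run, actives reach about 64 µM in these data; inconclusive = runs disagree, or flat partial signal loss, or poor fit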
Active calls of the source: *; i = inactive; u = inconclusive; x = no result given.

SMILES	N-glyco inh	F508del corr	PvdQ inh	dFosB activator	RAD52 inh	RAD54 inh	DNA binder FP
C[C@@H]1CN([C@H](C)CO)C(=O)c2cc(-c3cccc(F)c3)cnc2O[C@@H]1CN(C)C(=O)C1CC1	x	-1	x	x	x	x	x
CCCCCc1cc(=O)oc2c(C(CCN3CCCC3)c3cc(OC)c(OC)c(OC)c3)c(OC)cc(OC)c12 (stereo unspecified)	-7	2	-18	0	59*	7	i
C=CC(=O)Nc1cccc(Oc2nc(Nc3ccc(N4CCN(C)CC4)cc3OC)ncc2Cl)c1	x	-5	x	x	95*	x	i
CCC(C)(C)c1ccc(OCCCC[n+]2cccc(C)c2C)c(C(C)(C)CC)c1	15	2	7	13	66*	36	i
CO[C@@H]1CN(C)C(=O)c2cc(NC(=O)Nc3cc(Cl)cc(Cl)c3)ccc2OC[C@@H](C)NC[C@@H]1C	x	0	x	x	x	x	x
O=C(Nc1ccc(F)cc1)N1C[C@H]2[C@@H](c3ccccc31)[C@@H](CO)N2C(=O)c1ccccc1	x	-2	x	x	-6	-5	x
Oc1ccc2sc(-c3ccccc3O)c(-c3ccc(OCCN4CCCCC4)cc3)c2c1	x	-2	x	x	68*	x	i
COc1ccc(NC(=O)c2ccc(COc3ccccc3OC)o2)cc1OC	-1	x	9	-3	x	2	x
O=C(O)c1cc(-n2nnnc2SCc2ccc([N+](=O)[O-])cc2)ccc1Cl	1	4	4	-1	105*	-8	i
O=C(c1cccc(F)c1)N1CC(=O)N2[C@H](CO)[C@H](c3ccc(C#Cc4ccc(F)cc4)cc3)[C@H]2C1	x	6	x	x	-26	x	x
CN(C)CCNC(=O)c1cccc(-c2cc(NC=O)c3ncc(-c4cccc(C(F)(F)F)c4)n3c2)c1	0	0	x	x	74*	35	i
CN(CC(=O)NCCc1ccc(S(N)(=O)=O)cc1)CC(=O)Nc1ccccc1Cl	0	2	-12	4	0	-11	x
C/C(=N\NC(=O)c1nnn(-c2nonc2N)c1CSc1ccccc1)c1cccnc1	1	0	-4	-2	-11	7	x
CCCC(=O)Nc1ccc2c(c1)C(=O)N(C)C[C@@H](OC)[C@H](C)CN(C(=O)CC)[C@@H](C)CO2	x	0	x	x	x	x	x
COc1ccccc1/C=N/n1cnnc1	0	x	-9	-5	x	1	x
COC(=O)C1=C(COc2ccccc2)NC(=O)NC1c1ccc2ccccc2c1 (stereo unspecified)	x	2	x	x	-58	x	x
CN(C)CCCNc1nc2cc(-c3cnn(C)c3)sc2c(=O)n1C	3	2	x	x	59*	35	i
NCCOc1ccccc1OCCN	1	-2	6	2	58*	3	i
COc1ccc(C)c2sc(N(CCN(C)C)C(=O)c3cccc(N4C(=O)CCC4=O)c3)nc12	3	-3	-6	10	70*	x	i
CC1(C(=O)Nc2ccc3c(c2)OCO3)Cc2c(-c3ccccc3)ccnc2O1 (stereo unspecified)	0	3	x	x	2	7	x
CN(C)CCNC(=O)c1cccc2[nH]c(-c3ccncc3)nc12	68*	-1	-10	38*	50*	x	52µM*
CCN1CCN(CCNC(=O)c2ccc(/C=C3/Sc4ccccc4N(Cc4ccccc4C)C3=O)cc2)CC1	-8	-6	-1	-204	55*	1	i
Cc1cc(NC(=O)CSc2nc(N)c(NC(=O)c3ccco3)c(=O)[nH]2)no1	0	0	-3	4	5	0	x
OC[C@@H]1CN(Cc2ccc(-c3ccccc3)cc2)C[C@H](n2cnc3c(Nc4ccccc4)ncnc32)O1	-5	-4	x	x	-6	-3	x
CC(C)NC(=O)Nc1cccc2c1O[C@@H](CN(C)S(=O)(=O)c1ccccc1)[C@@H](C)CN([C@@H](C)CO)C2=O	x	2	x	x	10	6	x
CC=Cc1ccc2n(c1=O)C[C@@H]1[C@@H](CO)[C@H](C(=O)NCc3ccccn3)[C@H]2N1CC1CC1 (mixture of isomers)	x	-2	x	x	-13	-12	x
C[C@H]1CCCCO[C@H](CN(C)C(=O)NC2CCCCC2)[C@@H](C)CN([C@@H](C)CO)C(=O)c2cc(NS(=O)(=O)c3cccs3)ccc2O1	x	2	x	x	-47	-3	x
